Screen size: about 13,000 compounds; about 3,200 (25%) showed an effect of 50% or more. The list shows a part of the results.
Tested on: P. falciparum stage V gametocytes
Design: BacTiter-Glo ATP luminescence viability of purified stage V gametocytes in 384-well plates, per cent inhibition versus DMSO
Conditions: 48 h, 5 µM; inhibitor

SMILES | % Inhibition [%]
Fc1ccc(COc2ccc(Nc3ncnc4ccc(I)cc34)cc2Cl)cc1 [TCMDC-138628] | -1.956
NC1=NC2(CCCC2)C(c2ccc(Cl)c(Cl)c2)C(N)=N1 (centres unmarked) [TCMDC-137490] | 18.93
COC(=O)c1cccc(N2CCN(CCCNC(=O)/C(=C/C=C/c3cc4cc(Cl)c(Cl)cc4[nH]3)OC)CC2)c1 [TCMDC-139338] | 20.82
Oc1ccc(Nc2ccnc3cc(Cl)ccc23)cc1 [TCMDC-125528] | -45.78
O=C(Nc1ccc(OC2CCN(Cc3ccccc3)CC2)c(Cl)c1)c1ccco1 [TCMDC-133966] | 63.08
Cc1ccccc1C1CCN(C2CCC(NC(=O)c3cc4cc(Cl)ccc4o3)CC2)CC1 (centres unmarked) [TCMDC-134102] | -69.82
CC(C)(CNC(=O)[C@H]1CCCN1)c1nc(-c2ccc(Cl)c(O)c2)c(-c2ccncc2)[nH]1 [TCMDC-141060] | -63.79
Cc1cc2c(cc1C(F)(F)F)N(C(=O)Nc1cnc(OCCN(C)C)c(C(F)(F)F)c1)CC2 [TCMDC-139848] | 26.2
Cn1cncc1CCN(Cc1ccc(-c2ccc(C(F)(F)F)cc2)cc1)C(=O)Cn1c(CCc2cccc(F)c2F)cc(=O)c2cccnc21 [TCMDC-141455] | 99.09
CCOc1ccc(-c2nonc2NC(=O)c2ccccc2F)cc1OCC [TCMDC-125206] | 57.11
O=C(Cc1ccccc1)NC(CCN1CCC(O)(c2cccc(C(F)(F)F)c2)CC1)c1ccc(Cl)c(Cl)c1 (stereo not drawn) [TCMDC-141711] | 14.28
COC(=O)c1cccc(NC(=O)NC2CCN(c3ccnc(Nc4ccc(OC)cc4)n3)C2)c1 (centres unmarked) [TCMDC-133618] | -6.04
Cc1nn(CC(C)C)c2sc(C(=O)N3CCN(S(=O)(=O)c4ccc(C#N)cc4)CC3)cc12 [TCMDC-125045] | 90.92
CC(=O)Nc1ccc(S(=O)(=O)Nc2ccc(Nc3nc(C)cc(N4CCCCC4)n3)cc2)cc1 [TCMDC-124950] | -6.943
O=C(C1CCCC1)N1CCOC(CCN2CCC(c3ccccc3)CC2)(c2ccc(Cl)c(Cl)c2)C1 (centres unmarked) [TCMDC-135327] | -12.01
O=C(NCCCN1CCC(N2CCCCC2)CC1)c1ccc2nc(N3CCCCC3)sc2c1 [TCMDC-124404] | 56.64
O=C(Nc1ccc2c(c1)CCC2)c1cnc(N2CCN(c3ccncc3)CC2)c(Cl)c1 [TCMDC-134596] | 8.854
CCN1CCN(c2cc(C)c3cc(NC(=O)c4ccc(OC)c([N+](=O)[O-])c4)ccc3n2)CC1 [TCMDC-123599] | 3.112
CC(C)(C)CN1C(=O)C(c2ccccc2)(c2ccccc2)N=C1N [TCMDC-136760] | 24.92
CCCC(CNC(=O)c1cc2c(Cl)cc(Cl)cc2[nH]1)CNc1cc(=O)c2ccccc2[nH]1 (centres unmarked) [TCMDC-140519] | -10.38
N=C(N)CCN(Cc1ccccc1)c1ccc(Cl)cc1 [TCMDC-131835] | 9.979
CCCCCCN=C(N)c1ccc(OCCCCCOc2ccc(C(N)=NCCCCCC)cc2)cc1 [TCMDC-137619] | 113.3

SMILES | % Inhibition [%]
Oc1ccc(CCNc2nc(NCCCOc3cc(CN4CCCCC4)ccc3F)nc(N3CCNCC3)n2)cc1 [TCMDC-134044] | 66.8
Cc1cnc(NCC2CCCCC2)nc1N[C@@H](CO)C(=O)Nc1ccccc1 [TCMDC-134859] | -15.9
COc1ccc(NC(=O)[C@H](Cc2ccccc2)Nc2cc(C)nc(NCC3CCCCC3)n2)cc1 [TCMDC-134929] | 14.59
C(=Cc1ccccc1)C=NNc1ccnc2ccccc12 [TCMDC-142061] | -65.55
FC(F)(F)c1ccc2nc(-c3cccc(-c4cccc(CN5CCN(c6ccncc6)CC5)c4)c3)[nH]c2c1 [TCMDC-132911] | -29.28
CN(c1ccc(NC(=O)Nc2cc(C(F)(F)F)ccc2F)cc1)c1ccnc(NCCN2CCCC2)n1 [TCMDC-141635] | 83.6
Cc1cccc(Nc2nccc(NCC(O)c3cccc(C(F)(F)F)c3)n2)c1 (stereo not drawn) [TCMDC-136582] | 10
CCn1ccc2c(N3CCCCS3(=O)=O)cc(C(=O)N[C@@H](Cc3ccccc3)[C@H](O)CNC(C)(C)CCCC(C)C)cc21 [TCMDC-135311] | 61.66
O=C(/C=C/c1ccc(Cl)c(Cl)c1)NCCCCCN1CCC(NC(=O)Nc2cccc(C(F)(F)F)c2)CC1 [TCMDC-135724] | -61.55
CCNc1cc(C(=O)N[C@@H](Cc2ccccc2)[C@H](O)CNC23CC4CC(CC(C4)C2)C3)cc(N2CCCCS2(=O)=O)c1 [TCMDC-135352] | 40.45
O=C(Nc1cccc(-c2nn3ccccc3c2-c2ccnc(Nc3cccc(F)c3)n2)c1)c1c(F)ccc(F)c1Cl [TCMDC-135830] | 19.22
O=C(Nc1cccc(F)c1)N1CCC(NS(=O)(=O)c2ccc(Br)cc2)CC1 [TCMDC-139438] | 2.418
Cc1cccc2nc(-c3ccc(-c4cccc(NC(=O)Nc5ccc(Cl)cc5)c4)s3)[nH]c12 [TCMDC-133175] | 74.56
CCc1ccc(-n2cc(C(=O)c3cc(Br)ccc3O)cc(C#N)c2=O)cc1 [TCMDC-125186] | 9.775
CCOc1ccc2ccccc2c1CNCCCCCCNCc1c(OCC)ccc2ccccc12 [TCMDC-137791] | 117.2
Cc1cc(N[C@@H](CC(C)C)C(=O)NCc2cccs2)nc(NCCc2ccccc2)n1 [TCMDC-134779] | 68.3
CCCCCCNC(=O)C1Cc2c([nH]c3ccccc23)C2(CCN(CCc3ccccc3)CC2)N1 (stereo not drawn) [TCMDC-141085] | -57.94
O=[N+]([O-])c1cccc(NC(=S)N2CCCN(Cc3ccc(F)cc3F)CC2)c1 [TCMDC-141015] | 78.9
COc1ccc(-c2ccc(CN(C)C3CCC(NC(=O)c4cc5ccccc5[nH]4)CC3)cc2)cn1 (stereo not drawn) [TCMDC-132893] | 48.26
O=c1cc(NCCCNCc2ccc(C(F)(F)F)c(F)c2)[nH]c2ccccc12 [TCMDC-139428] | -42.45
Cc1cc(N(C)C)nc(Nc2ccc(NC(=O)c3c(F)cccc3Cl)cc2)n1 [TCMDC-124976] | 3.565
N#Cc1cccc(NC(=O)NC2CCN(CCCCCNC(=O)/C=C/c3ccc(Cl)c(Cl)c3)CC2)c1 [TCMDC-135706] | -58.78

— publication PMC4552634, “A New Set of Chemical Starting Points with Plasmodium falciparum Transmission-Blocking Potential for Antimalarial Drug Discovery” (PLoS ONE, 2015)
